Bioassay records (PubChem BioAssay)
A selection: hits, their analogues and other compounds. The true share with any hit is near 0.99%.
TRPV1 PAM: potentiators of human vanilloid receptor 1 (TRPV1); AID 540277; actives 0.02% (n = 320,000); potentiation, % at 8.33 µM; Q8NER1; TRPV1-expressing cells, Fluo-8 calcium influx, capsaicin EC20 potentiation; in the data active = potentiation above about 80%; inconclusive = between about 30% and that limit; note: 0% is about no effect
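Cells expressing TRPV1 were dye-loaded with Fluo-8 and read kinetically: 10 s baseline, 3 min after compound (agonist portion), then 2 min after EC20 capsaicin (allosteric enhancer portion). Calcium-bound dye fluorescence at 480/520 nm.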
TRHR enhancer-1: allosteric enhancers of human TRH receptor; P34981; TRHR cells, fluo-8 calcium fluorescence, EC20 TRH enhancement; enhancement, % at 2 µM; actives 0.66% (n = 360,000); in the data active = enhancement above about 30%; note: 0% is about no effect
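TRHR-expressing cells loaded with fluo-8 calcium dye were read kinetically (ex 480/em 530) during compound addition, then stimulated with an EC20 of TRH (10 nM final). Enhancement of the Gq-mediated intracellular calcium response was scored.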
TRHR agonist-1: activates the human TRH receptor | P34981 | TRHR cells, calcium flux fluo-8, FDSS agonist mode | activation, % at 2 µM | actives 0.18% (n = 360,000) | AID 493084; in the data active = activation above about 30%; note: 0% is about no effect
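TRHR-expressing cells loaded with fluo-8 calcium dye; 23 nL library compound pin-transferred, kinetic FDSS fluorescence (Ex 480/Em 530) recorded about 180 s for agonist-induced calcium release, before a 10 nM TRH EC20 addition for potentiator mode.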
TRPML1 blocker: human mucolipin-1 channel inhibition; TRPML1-inducible cells, Ca2+ dye fluorescence, FDSS; active compounds read low; inhibition of EC80 agonist-evoked calcium signal; actives 0.02% (n = 390,000); Q9GZU1; AID 624415; activity change, negative = inhibition, % (no concentration beside the values); in the data active = activity change below about -50%; inconclusive = between about -30% and that limit;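 note: stimulus is agonist 54-4 at its EC80 concentration; % is set by controls: 0 for no effect and ±100 for the full control effect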
Target sequence (Q9GZU1 whole entry, looked up): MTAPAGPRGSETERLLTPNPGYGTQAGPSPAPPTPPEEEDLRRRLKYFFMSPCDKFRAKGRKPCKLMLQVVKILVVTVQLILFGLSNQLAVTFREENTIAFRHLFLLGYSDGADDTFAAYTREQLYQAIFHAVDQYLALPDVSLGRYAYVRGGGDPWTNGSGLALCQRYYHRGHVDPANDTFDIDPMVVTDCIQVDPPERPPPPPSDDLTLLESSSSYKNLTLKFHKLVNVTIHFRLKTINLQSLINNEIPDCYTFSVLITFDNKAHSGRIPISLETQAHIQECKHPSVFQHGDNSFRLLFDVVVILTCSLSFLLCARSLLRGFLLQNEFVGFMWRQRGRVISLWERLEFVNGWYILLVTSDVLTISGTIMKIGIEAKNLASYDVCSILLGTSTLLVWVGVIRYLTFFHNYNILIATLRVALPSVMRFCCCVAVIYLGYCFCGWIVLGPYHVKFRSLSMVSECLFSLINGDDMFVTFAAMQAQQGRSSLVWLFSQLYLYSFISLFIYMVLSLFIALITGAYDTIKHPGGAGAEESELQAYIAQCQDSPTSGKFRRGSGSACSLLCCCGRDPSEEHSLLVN
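Calcium fluorescence in TRPML1-DL cells induced overnight with Tet: a 110 s read after compound pin addition, then a 110 s antagonist read after challenge with 54-4 at 4 uM final (EC80).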
TRPV1 ag: activates the human vanilloid receptor TRPV1; TRPV1-expressing cells, Fluo-8 calcium influx, agonist mode; activation, % at 8.33 µM; actives 0.19% (n = 320,000); in the data active = activation above about 80%; inconclusive = between about 30% and that limit; note: 0% is about no effect
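Fluo-8 calcium influx in TRPV1-expressing cells, kinetic read (ex 480/em 520 nm). Compound added and read 3 min for agonist activity, followed by capsaicin at EC20 final and 2 min further read for enhancement.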
TRPML1 agonist: agonists of human TRPML1 channel | Q9GZU1 | activation, % (concentration not given with the values) | TRPML1-expressing cells, Ca2+ dye fluorescence, FDSS | actives 0.12% (n = 410,000); in the data active = activation above about 50%; inconclusive = mostly about 30% to 49%; note: 0% is about no effect
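Tet-induced TRPML1-DL cells, 1,500 per well, cultured overnight, were loaded with a no-wash Ca2+ dye for 45–90 min. Calcium fluorescence was recorded on the FDSS for 110 s after compound addition, before the EC80 agonist (4 uM 54-4) was added.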
TRHR enhancer-2: human TRH receptor allosteric enhancement confirmation | shares compounds with TRHR enhancer-1 | 970 tested, under 10 active | activity change, negative = inhibition, % at 46.1 µM | TRH receptor cell assay, enhancer confirmation qHTS;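 note: compound effect scored on response to added TRH at EC20 of 10 nM; 0% is about no effect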
TRHR agonist-2: confirmation of human TRH receptor agonists; shares compounds with TRHR enhancer-1; TRHR-expressing cells, agonist activation read-out; Potency, µM (top dose mostly 46.1 µM), without a hit: top-dose activation, usual class: activators; actives 8% (n = 970); note: potency is the fitted concentration of half-maximal effect; 0% is about no effect; nearly all actives have a fitted effect of over 75% in size
* hit, by the source's call; ? = inconclusive; nt = no result shown. Unless noted, calls come from the whole dose curve; as a rule, active = well fitted curve in the direction sought with a large enough effect; inconclusive = small, poorly fitted or top-dose-only effect, or another doubt; inactive = no such curve, though single readings can be large; an effect the other way counts as inactive or inconclusive.

SMILES	TRPV1 PAM	TRHR enhancer-1	TRHR agonist-1	TRPML1 blocker	TRPV1 ag	TRPML1 agonist	TRHR enhancer-2	TRHR agonist-2
N=c1sccn1CC(=O)Nc1ccc(S(N)(=O)=O)cc1	7	54*	1	-5	0	1	-1	0%
COc1cc(/C=C(\C#N)c2nc3ccccc3n2C)cc(OC)c1O	?	17	119*	-22	25	59*	-1	18µM*
Cc1cc2c(s1)c1cnn(Cc3cc(F)ccc3C)c(=O)c1n2C	nt	-4	0	nt	nt	nt	nt	nt
O=C(CSc1ccc(Br)cc1)N1CCN(C(=O)c2ccco2)CC1	-1	60*	-1	-10	8	0	-3	0%
Cc1cccc(N2CCN(C(=O)COc3cc4oc(=O)cc(C)c4cc3Cl)CC2)c1C	8	70*	0	-8	0	1	0	0%
Cc1ccccc1CNC(=O)C1CCCN(c2nnc(-n3c(C)ccc3C)s2)C1 (configuration not stated)	nt	-6	-1	-8	nt	2	nt	nt
COc1ccc(CCNc2oc(-c3ccccc3OC)nc2C#N)cc1OC	-6	43*	1	6	2	0	?	0%
O=C(NCCc1ccccc1Cl)C1CCC(=O)N(C2CCCCCC2)C1 (configuration not stated)	-3	4	0	18	4	0	nt	nt
CCO[C@H]1OC(C(=O)N2CCN(Cc3ccc4c(c3)OCO4)CC2)=C[C@@H](c2ccc(Br)cc2)[C@@H]1CCCO	-2	49*	0	7	?	0	-3	1%
CCN(CC)C(=O)c1cc2c(=O)c3cc(Cl)ccc3oc2nc1C	-9	73*	-2	-8	-3	-1	0	-1%
CC(=O)Nc1ccc(NC(=O)COc2ccc(Br)cc2C)cc1	6	2	0	-6	26	-1	nt	nt
COc1ccccc1CNC(=O)c1ccc(OC(F)F)c(OC)c1	1	51*	-1	-3	-3	0	-5	1%
CC(=O)Nc1cc(O)c2nonc2c1O	nt	nt	nt	nt	nt	0	nt	nt
Cc1cccc(OCc2nnc(SC(C)C(=O)O)n2Cc2ccccc2)c1 (configuration not stated)	6	41*	1	14	0	-1	12	-1%
CCN(CC)C(=O)C1c2ccccc2Oc2ccccc21	4	46*	3	-17	12	0	-8	1%
CCOC(=O)c1cc2c(=O)n3ccccc3nc2n(CC2CCCO2)c1=NC(=O)c1ccc(OC)cc1OC (configuration not stated)	nt	-9	0	6	nt	1	nt	nt
O=S(=O)(c1ccc(Br)cc1)N1CCN(S(=O)(=O)c2ccc3c(c2)OCCO3)CC1	nt	5	0	nt	nt	nt	nt	nt
CCCOc1ccc(CNC(=O)c2cc3ccccn3n2)cc1	nt	-1	-1	31	nt	-1	nt	nt
NC(=O)CN1CCOCCOCCN(CC(N)=O)CCOCCOCC1	-28	55*	-1	9	-7	0	?	-1%
COCCN1CCN(Cc2cn(C)nc2-c2ccc(Oc3ccccc3)cc2)CC1	-13	44*	0	10	6	0	-5	2%
COc1cc(OC)c(NC(=O)N2CCc3c([nH]c4ccccc34)C2c2ccccc2F)cc1Cl (configuration not stated)	nt	5	0	10	nt	0	nt	nt
CCOc1ccc(N=C2NC(=O)C(CC(=O)O)S2)cc1 (configuration not stated)	4	53*	1	1	4	1	-11	-1%
O=C(COC(=O)c1cccnc1Cl)Nc1cccc(S(=O)(=O)N2CCCCC2)c1	?	54*	0	-1	2	-1	-6	4%
COc1ccc(C(=O)n2nc(-c3cccnc3)nc2NCc2ccccc2)cc1OC	nt	-3	1	4	nt	0	nt	nt
O=S1(=O)c2ccccc2N(Cc2ccc(F)cc2)c2ccccc21	nt	9	-1	7	nt	3	nt	nt
SMILES	TRPV1 PAM	TRHR enhancer-1	TRHR agonist-1	TRPML1 blocker	TRPV1 ag	TRPML1 agonist	TRHR enhancer-2	TRHR agonist-2
C/C(CC(=O)Nc1ccc2c(c1)OCCO2)=N\NC(=O)Cc1ccccc1	-3	18	0	9	2	0	nt	nt
NS(=O)(=O)c1ccc(NC(=O)CSC2CCCCC2)cc1	-17	45*	0	0	?	0	-1	0%
Cc1cc([N+](=O)[O-])ccc1NC(=O)c1ccco1	18	46*	-1	18	-12	1	-3	0%
Cc1ccc(S(=O)(=O)N2C[C@H]3C(=O)C[C@@H](c4ccccc4)N(S(=O)(=O)c4cccc(C)c4)[C@H]3C[C@H]2c2ccccc2)cc1	nt	nt	nt	-22	nt	3	nt	nt
O=C(Nc1ccc(F)c(Cl)c1)N1CC=C(c2c[nH]c3ccccc23)CC1	nt	5	5	-9	nt	0	nt	nt
Cc1oc2ncn(C)c(=O)c2c1C(=O)NCCCN(Cc1ccccc1)C(C)C	nt	-4	2	-18	nt	0	nt	nt
CCCCSc1nc2c(cnn2-c2ccc(Cl)cc2)c(=O)[nH]1	nt	42*	0	-5	nt	0	-1	0%
